Measurements as given in PubChem BioAssay (NCI).
About 79,000 compounds went through this panel and 15% of them were active in at least one assay; those are over-represented in the sample as a whole. Unmarked numbers belong to inactive results. Activity calls are given as the source filed them. No stated cut-off is given here; in the data, active means growth inhibition above about 70%; inactive means the rest.

How the values were obtained:
[1] = NCI Yeast Anticancer Drug Screen. Data for the rad50 strain (AID 155);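 further: 0% = growth of vehicle-only cultures of the same strain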; conditions: S. cerevisiae rad50 strain growth inhibition; at 50.0 µM; active compounds read high
Method in brief: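 Inhibition values express reduced yeast growth in compound-treated cultures relative to vehicle-treated controls.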

[2] = NCI Yeast Anticancer Drug Screen. Data for the mec2-1 strain (AID 157); conditions: S. cerevisiae mec2-1 strain, at 50.0 µM, active compounds read high
Method in brief: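 Using mec2-1 yeast: add compound, measure growth, express inhibition versus vehicle-treated cultures.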

[3] = NCI Yeast Anticancer Drug Screen. Data for the sgs1 mgt1 strain (AID 161);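 further: 0% = growth of cultures given vehicle only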; conditions: S. cerevisiae sgs1 mgt1 strain, at 50.0 µM, active compounds read high
Method in brief: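 Growth of a repair-deficient yeast mutant was monitored after compound treatment and expressed as inhibition relative to vehicle-treated cultures.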

[4] = NCI Yeast Anticancer Drug Screen. Data for the cln2 rad14 strain (AID 165);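 further: 0% = growth equal to vehicle treated cultures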; conditions: S. cerevisiae cln2 rad14 strain, at 50.0 µM, active compounds read high
Method in brief: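 Yeast strain cln2 rad14, bearing defects in cell cycle control and DNA repair, serves as the test system; values reflect growth inhibition compared with vehicle.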

[5] = NCI Yeast Anticancer Drug Screen. Data for the bub3 strain (AID 167); conditions: S. cerevisiae bub3 mutant strain, at 50.0 µM, active compounds read high
Method in brief: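 Steps: expose the mutant yeast strain to compound; grow alongside vehicle-treated cultures; measure growth; express inhibition against the vehicle cultures.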

[6] = NCI Yeast Anticancer Drug Screen. Data for the mlh1 rad18 strain (AID 175); conditions: S. cerevisiae mlh1 rad18 strain growth inhibition; at 50.0 µM; active compounds read high
Method in brief: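 Steps: expose repair-defective yeast to compound; measure growth; express inhibition against vehicle-treated controls.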

Compound	growth inhibition [1]	growth inhibition [2]	growth inhibition [3]	growth inhibition [4]	growth inhibition [5]	growth inhibition [6]
C1CC[N-]CC1.CC(=N\O)/C(C)=N/O.CC(=N\O)/C(C)=N/O.CCOC(=O)CC[C-]=O.[Co+2]	-15.1%	8.95%	-10.1%	-39.3%	18%	9.55%
C[C@]12CC[C@H]3[C@@H](CC[C@]4(O)C[C@@H](O)CC[C@]34CO)[C@@]1(O)CC[C@@H]2C1=CC(=O)OC1	-6.1%	-23.1%	-17.6%	0.45%	1.35%	-16.9%
N#CC(C#N)=Cc1ccccc1O	-8.35%	-2.35%	-1.95%	-5.95%	-19.8%	-9.7%
CCCCCCCCCCCCP(=O)(O)OCC(N)C(=O)O (stereo not given)	-0.9%	-21.6%	1.5%	-7.1%	-12.8%	-17.9%
CCOc1ccccc1C=C(C#N)C#N	-2.25%	6%	19.1%	12.2%	1.75%	-4.15%
CCN(c1ccccc1)P(I)(c1ccccc1)(c1ccccc1)c1ccccc1	98.7% (active)	99.5% (active)	99.3% (active)	98.6% (active)	98.2% (active)	99% (active)
CC(C)N[C@@H]1CCC[C@H]1O	4.5%	-0.1%	-17.1%	11.7%	4.05%	-19.5%
CCCCOC(=O)c1ccccc1C(=O)O.[Mn]	-38.7%	-11.8%	-6.15%	-12.6%	-29.6%	-3.3%
O=C(Sc1c[nH]c(=O)[nH]c1=O)c1ccc(N(CCCl)CCCl)cc1	29.6%	-18.4%	19.9%	-24.8%	-6.3%	-1.05%
CCC(C)OC(=O)Nc1cccc(OC(=O)NC)c1 (stereo not given)	4.75%	-22.6%	-2.1%	-2.15%	-1.6%	-0.3%
CCCCCCCC(=O)O.[Sn]	-2.25%	-7.35%	-9.6%	-45.9%	12.1%	-19%
CCCOP(=O)(OCCC)C(=O)Nc1ccc(Br)cc1	-25.7%	2.95%	6.25%	-24.1%	25%	-9.5%
CC(C)(C)N.[O]=[Cr](=[O])([OH])[OH]	20.9%	7.45%	29.1%	-2.25%	21.7%	21%
CC1C(C)(C)P(=O)(Oc2cccc3cccnc23)C1(C)C (stereo not given)	83.3% (active)	64.7%	84.5% (active)	64.6%	99% (active)	57.2%
Cc1cccc(OP(=O)(c2ccccc2)c2ccccc2)c1	15.7%	0.35%	22.6%	-40.6%	3.55%	-15.9%
CC1(C)OC2OCCC(N=[N+]=[N-])C2O1 (stereo not given)	0.85%	-5.35%	-0.95%	-29.8%	-0.75%	-4.4%
CC(=O)Oc1ccc(CCN(C)C2CC3CCC2(C)C3(C)C)cc1OC(C)=O (stereo not given)	51.4%	21.4%	46.2%	-11.2%	6.1%	41%
CCCCCCCCCCCC(=O)[O][Pb]([CH2]CCC)([CH2]CCC)[O]C(=O)CCCCCCCCCCC	23.5%	4.05%	13.2%	-3.15%	6.45%	23%
Cc1ccccc1/C(=C/c1ccc([N+](=O)[O-])cc1)C(=O)Nc1ccc(S(=O)(=O)F)cc1	97.1% (active)	95.5% (active)	96.3% (active)	96.3% (active)	96.5% (active)	97.5% (active)
CC(C)OP(=O)(OC(C)C)/C(C#N)=C/c1ccco1	-23.9%	-51%	-23.6%	-32.2%	-20.1%	-31.9%

Compound	growth inhibition [1]	growth inhibition [2]	growth inhibition [3]	growth inhibition [4]	growth inhibition [5]	growth inhibition [6]
CNP(=S)(Oc1cc(Cl)c(Cl)cc1Cl)N1CCN(c2ccc(Cl)cc2)CC1 (stereo not given)	-0.5%	2%	4.35%	-0.9%	-2.9%	16.4%
N#CC(C#N)=C(C#N)C#N	14.1%	4.6%	1.9%	-25.9%	0.05%	6.25%
O=C(c1ccccc1)C1NC1c1ccccc1 (stereo not given)	13.8%	39.4%	1.65%	-16.6%	19.8%	10.2%
OC(CN1CC1)C(O)CN1CC1 (stereo not given)	-16.4%	-26.2%	-34%	8.15%	-44.8%	-14.2%
CC(=O)Nc1nn[nH]n1	21.9%	14.4%	2.1%	6.95%	0.7%	17.5%
CCN(CC)c1cccc(OC(=O)NC)c1	0.55%	-0.25%	-4.6%	-15.8%	3.5%	-10%
O=C(COc1cccc(Cl)c1)Nc1cccc(NC(=O)c2ccc(S(=O)(=O)F)cc2)c1	2.75%	5.95%	-6.85%	-17.2%	-5.75%	9.2%
CO[C@H]1C[C@H](O[C@H]2CC[C@]3(C=O)[C@H]4CC[C@]5(C)[C@@H](C6=CC(=O)OC6)CC[C@]5(O)[C@@H]4CC[C@]3(O)C2)O[C@H](C)[C@H]1O	33.4%	-11.3%	8.6%	0.55%	-6.45%	32.3%
N#CCc1ccc(O)cc1	1.25%	6.75%	-20.8%	-5.1%	-4.7%	14%
CC(C)NC(=O)C(Cl)CCl (stereo not given)	13.7%	8.9%	18.3%	11.5%	2.8%	6.7%
Nc1nc(=S)nc(N)[nH]1	21.6%	11.2%	-7.9%	-18.5%	14.6%	-2.5%
CSP(N)(=O)OC(C)C (stereo not given)	-16.9%	11.8%	-15.6%	-23.6%	-33.6%	15.8%
CCN(CC)CC(O)c1ccc(Br)cc1 (stereo not given)	0.85%	-20.1%	-0.25%	-3.55%	2.65%	5.7%
NCCCC(N)P(=O)(O)O (stereo not given)	12.3%	-1.6%	2.6%	-106%	1%	5.55%
COc1ccc(CCN)cc1OC	37.5%	9.9%	23%	-82%	-5.05%	-24.2%
CN1C(=O)C[N+]([O-])=C(c2ccccc2)c2cc(Cl)ccc21	2.45%	0.9%	-10.1%	18.6%	-5.15%	-13.7%
C=C(C)C1(CCC)C(=O)NC(=S)NC1=O	23.4%	19.7%	17.6%	25.6%	4.35%	22.4%
NCCCN1CCN(c2ccccc2)CC1	-0.45%	-30.2%	-12.6%	26%	-28.6%	-39.5%
O=[N+]([O-])c1ccc(OCc2ccc(S(=O)(=O)F)cc2Cl)c(Cl)c1	1.45%	-2.95%	-3.15%	20.6%	-3.55%	-3.6%
CC(C)(C)C1COP(=O)(C(C)(C)C)OC1 (stereo not given)	-12.6%	6.1%	-1.15%	-38.6%	10.6%	16.2%
